# In the library only some 2.4% were active in any assay of this set; here they are far more common.
# p97 inhibitor: inhibitors of human p97 ATPase, primary screen, biochemical. inhibition, % at 8 µM. recombinant p97 ATPase, Kinase-Glo ATP luminescence, 3 h. AID 1481, 2009. actives 0.42% (n = 220,000). Transitional endoplasmic reticulum ATPase (Homo sapiens), P55072; in the data active = inhibition above about 15%;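 note: 0% = DMSO vehicle and 100% = wells lacking enzyme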
# EP2 antag: human EP2 receptor antagonists, primary screen, TR-FRET cAMP, C6 glioma cells | C6 glioma cells expressing human EP2; cells stimulated with saturating PGE2 | inhibition, % at 25 µM | actives 0.52% (n = 260,000) | AID 1422, 2008;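 active = percent inhibition above 40 after rounding to a whole number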;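 note: rat C6 glioma host cells with rolipram phosphodiesterase inhibitor present; the protocol text gives 20 µM as final concentration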
# Hck-Nef inh: inhibitors of Nef-activated human Hck kinase, primary screen, biochemical, Z-Lyte FRET, 384-well, Hck-YEEI; Tyrosine-protein kinase HCK (Homo sapiens), P08631; Recombinant Hck-YEEI plus Nef, Z-Lyte FRET kinase assay; inhibition, % at 20 µM; actives 0.68% (n = 220,000); AID 463187, 2010;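 active = Hck-Nef kinase inhibition above about 50%, limit read from the data; inactive = inhibition below that limit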;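 note: 0% = DMSO with Hck plus Nef and 100% = Hck alone without Nef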
# Target sequence (P08631 whole entry, looked up): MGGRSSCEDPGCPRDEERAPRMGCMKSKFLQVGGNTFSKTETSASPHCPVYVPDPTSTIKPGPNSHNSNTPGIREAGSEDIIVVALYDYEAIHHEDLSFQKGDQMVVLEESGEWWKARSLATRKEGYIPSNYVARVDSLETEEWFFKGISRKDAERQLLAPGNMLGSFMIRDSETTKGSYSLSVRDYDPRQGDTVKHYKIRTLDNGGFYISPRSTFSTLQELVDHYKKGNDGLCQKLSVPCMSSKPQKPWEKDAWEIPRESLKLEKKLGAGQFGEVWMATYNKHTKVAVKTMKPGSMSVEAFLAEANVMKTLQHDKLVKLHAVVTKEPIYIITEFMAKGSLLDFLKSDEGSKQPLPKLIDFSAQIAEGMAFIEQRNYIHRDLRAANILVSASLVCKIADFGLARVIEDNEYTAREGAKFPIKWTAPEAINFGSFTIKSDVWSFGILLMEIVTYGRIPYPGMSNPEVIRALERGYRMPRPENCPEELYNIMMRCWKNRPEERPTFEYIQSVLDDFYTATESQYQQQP
# Arbovirus anti: antivirals against arbovirus infection, primary screen, cell-based, full library, 10K replicate subset. arbovirus infection cell-based antiviral screen. inhibition, % at 10 µM. actives 0.37% (n = 200,000). AID 1251, 2008; in the data active = inhibition above about 30%
# EP2 modulator: EP2 receptor modulators, cAMP readout, primary screen, cell-based, HTRF cAMP, PGE2 stimulation; EP2-expressing cells, cAMP HTRF FRET, PGE2 co-stimulation; Prostaglandin E2 receptor EP2 subtype (Homo sapiens), P43116; induction, % at 25 µM; AID 940, 2007; actives 0.83% (n = 260,000);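 active = compounds whose cAMP rise, as percent of the full-agonist control response, exceeds 60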;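 note: rat C6 glioma line stably carrying human EP2 under a CMV promoter; the protocol text gives 20 µM as final concentration; 100% = response of wells given 1 µM PGE2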
# The depositor's hits bear a star; · = not tested or not shown; ! = repeats disagree.
SMILES,p97 inhibitor,EP2 antag,Hck-Nef inh,Arbovirus anti,EP2 modulator
CC(=O)n1cc(C(C[N+](=O)[O-])SCCN)c2ccccc21 (stereo unspecified),10,50*,1,-5,-50
Brc1ccc(/C=N/Nc2ccc3ccccc3n2)cc1,-2,2,1,2,9
CN(C)Cc1cc(C(C)(C)C)cc(CN(C)C)c1O,·,18,·,·,9
C=CCSC1=N/C(=C\c2ccc3c(c2)OCO3)C(=O)S1,-4,11,4,-1,6
Nc1[nH]nc2nc3ccccc3cc12,5,4,32,11,-16
C=CCn1c(SCC)nc2sc3c(c2c1=O)CC(C)(C)OC3,·,7,·,·,80*
CC(=O)Nc1ccc(N2CCCCC2)c(C(=O)Nc2cccc(C)c2)c1,-5,13,0,-9,62*
C=CCN1C(=O)C2C(C(=O)NC3CCCCC3C)C3(C)C=CC2(O3)C1C(=O)NC1CCCCC1 (stereo unspecified),·,7,·,·,-11
O=C(O)CC[P+](c1ccccc1)(c1ccccc1)c1ccccc1,·,47*,·,·,11
CCCC(=O)NNC(=O)CC(=O)Nc1ccccc1C(=O)O,1,6,10,·,-4
Cc1cccc(NC(=S)N(Cc2cccs2)Cc2cc3ccc(C)c(C)c3[nH]c2=O)c1,·,12,·,·,-7
COc1ccc2[nH]c(=O)c(CN(C(=S)NC(C)c3ccccc3)C3CCCC3)cc2c1 (stereo unspecified),·,45*,·,·,5
CC(C)n1c(=S)[nH]c2scc(-c3cccs3)c2c1=O,-1,71*,98*,·,-19
COc1cc(/C=C/C(=O)Nc2nnc(C(C)(C)C)s2)cc(OC)c1OC,-5,14,0,31*,-58
CCOc1ccc2[nH]c(=O)c(CN(Cc3cccnc3)C(=O)Nc3ccc(F)cc3)cc2c1,·,15,·,·,-19
CCNC(=S)NNC(=O)c1cc(-c2cccnc2)nc2ccccc12,-7,44*,25,-1,22
C=CCNC(=S)NNC(=O)C(CCC(C)C)CC(C)O (stereo unspecified),2,15,1,3,-10
CCOc1ccccc1NC(=O)CSc1ncnc2sc3c(c12)CCC(C)C3 (stereo unspecified),·,16,·,·,65*
CCOC(=O)c1c(NC(=O)Nc2ccccc2)sc(C)c1C,3,10,2,0,62*
Cc1nnc2n(Cc3ccccc3)c(=O)c3c4c(sc3n12)COC(C(C)C)C4 (stereo unspecified),4,13,1,-7,64*
FC(F)(F)c1nnc2ccc(N3CCOCC3)nn12,1,17,0,2,37
CC(C)N(C(=O)Cn1nc2c3ccccc3ncn2c1=O)C(C)C,·,5,·,·,-7
CC(c1ccccc1)N1C(=O)/C(=C/c2c(NCCCO)nc3ccccn3c2=O)SC1=S (stereo unspecified),·,7,·,·,-12
C=CCn1c(=O)c(C(=O)NCC)c(O)c2ccccc21,·,-1,·,·,70*
O=C(NCC1CCCO1)c1coc2nc3ccccc3nc12 (stereo unspecified),5,19,9,8,-5
Cc1ccc(C(=O)Nc2ccccc2SCC2CSc3nc4ccccc4c(=O)n32)cc1 (stereo unspecified),-8,8,-1,42*,19
CC1(C)Cc2ccccc2C(C(=O)Nc2ccccc2Cl)N1 (stereo unspecified),·,10,·,·,63*

# Screens from PubChem.
